Test [1] is described as follows: IUF_NPC2c_oligodendrocyte_migration_120hr: Leibniz Research Institute for Environmental Medicine (IUF) 120-hour Neural Progenitor Cell Migration Assay for Oligodendrocyte Migration (NPC2c) (AID 2284297).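 Also: O4-positive oligodendrocyte migration distance divided by radial glia migration distance.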 The method, boiled down:
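Human fetal neural progenitor spheres (0.3 mm) are plated on poly-D-lysine/laminin in N2 differentiation medium and exposed for 120 h, with half-medium renewal at day 3. Oligodendrocyte (O4+) migration distance comes from ICC imaging, normalised to radial glia migration.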

The nature of test [2]: IUF_NPC2a_radial_glia_migration_120hr: Leibniz Research Institute for Environmental Medicine (IUF) 120-hour Neural Progenitor Cell Migration Assay for Radial Glia Migration (NPC2a) (AID 2284298). The method in brief: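 Human fetal-cortex neural progenitor spheres (0.3 mm) plated on poly-D-lysine/laminin in N2 differentiation medium, exposed 120 h at 37C with half-medium renewal at day 3. Radial glia migration distance (um) measured from Hoechst-stained nuclei images; DMSO baseline.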

The nature of test [3]: IUF_NPC2a_radial_glia_migration_72hr: Leibniz Research Institute for Environmental Medicine (IUF) 72-hour Neural Progenitor Cell Migration Assay for Radial Glia Migration (NPC2a) (AID 2284299). The method in brief:
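Human fetal neural progenitor spheres (0.3 mm) plated on poly-D-lysine/laminin in N2 differentiation medium and exposed from day 0 at 7 concentrations; radial glia migration distance from sphere edge measured at 72 h on brightfield images, mean of four directions, vs DMSO.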

The nature of test [4]: IUF_NPC2b_neuronal_migration_120hr: Leibniz Research Institute for Environmental Medicine (IUF) 120-hour Neural Progenitor Cell Migration Assay for Neuron Migration (NPC2b) (AID 2284300). The method, boiled down:
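0.3 mm hNPC spheres on poly-D-lysine/laminin in N2 differentiation medium exposed 120 h, half-medium refresh day 3; 7 concentrations, DMSO max 0.1%. Neuron (TUBB3) distance from sphere core by ICC imaging, normalised to radial glia migration.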

Test [5] in a line: IUF_NPC3_neuronal_differentiation_120hr: Leibniz Research Institute for Environmental Medicine (IUF) 120-hour Neuronal Differentiation Assay (NPC3) (AID 2284301). The method in brief:
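Human fetal (GW 16-19) neural progenitor spheres (0.3 mm) plated on poly-D-lysine/laminin in N2 differentiation medium, exposed 120 h at 37C with half-medium renewal day 3; 7 concentrations. TUBB3+ cells as % of Hoechst nuclei, CNN-identified; DMSO baseline.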

A short description of test [6]: IUF_NPC4_neurite_length_120hr: Leibniz Research Institute for Environmental Medicine (IUF) 120-hour Neuronal Morphology Assay for Neurite Length (NPC4) (AID 2284302). The method, boiled down:
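Human fetal neural progenitor spheres (0.3 mm) plated on poly-D-lysine/laminin in N2 differentiation medium, exposed from day 0 for 120 h with half-medium refresh at day 3, 37C. Mean neurite length (um) of TUBB3-positive neurons from skeletonized immunostaining images; DMSO ≤0.1%.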

Test [7] is described as follows: IUF_NPC5_oligodendrocyte_differentiation_120hr: Leibniz Research Institute for Environmental Medicine (IUF) 120-hour Oligodendrocyte Differentiation Assay (NPC5) (AID 2284304; active = hit-call score of the fitted dose curve at least 0.9, where 1 is the maximum;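 also: primary human fetal neural progenitor spheres plated to migrate and differentiate; share of O4-positive cells among Hoechst nuclei found by CNN image analysis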). The method, boiled down:
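Human fetal neural progenitor spheres (0.3 mm) plated on poly-D-lysine/laminin in N2 differentiation medium and exposed for 120 h at 7 concentrations, with half-medium renewal at day 3. O4-positive cells identified by CNN, expressed as percent of Hoechst nuclei.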

Test [8] is described as follows: IUF_NPC4_neurite_area_120hr: Leibniz Research Institute for Environmental Medicine (IUF) 120-hour Neuronal Morphology Assay for Neurite Area (NPC4) (AID 2284305; active = hit-call score of the fitted dose curve at least 0.9, where 1 is the maximum). The method, boiled down: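 Human fetal neural progenitor spheres (0.3 mm) plated on poly-D-lysine/laminin in N2 differentiation medium, exposed 120 h (7 concentrations, DMSO ≤0.1%, half-medium refresh day 3). Fixed, TUBB3 immunostained; mean neurite area per neuron by Omnisphero skeletonization.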

A short description of test [9]: IUF_NPC2-5_cytotoxicity_72hr: Cytotoxicity Assessment at 72 hours in the Leibniz Research Institute for Environmental Medicine (IUF) Neural Progenitor Cell Migration and Differentiation Assay for Cytotoxicity (NPC2-5) (AID 2284306; active = hit-call score of the fitted dose curve at least 0.9, where 1 is the maximum;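 also: LDH release into supernatant measured by resorufin fluorescence marking membrane damage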). The method in brief: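 Human fetal primary neural progenitor spheres (0.3 mm) plated on poly-D-lysine/laminin in N2 differentiation medium, exposed from day 0 at 37C. LDH-dependent resazurin-to-resorufin fluorescence in supernatant at 72 h; 7 concentrations, DMSO at most 0.1%.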

The nature of test [10]: IUF_NPC2-5_cytotoxicity_120hr: Cytotoxicity Assessment at 120 hours in the Leibniz Research Institute for Environmental Medicine (IUF) Neural Progenitor Cell Migration and Differentiation Assay (NPC2-5) (AID 2284307; active = hit-call score of the fitted dose curve at least 0.9, where 1 is the maximum). The method, boiled down: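 Human fetal (GW 16-19) neural progenitor spheres (0.3 mm) plated on poly-D-lysine/laminin in N2 differentiation medium, exposed 120 h with half-medium renewal at day 3; 7 concentrations plus solvent control, DMSO ≤0.1%. LDH release in supernatant read by resorufin fluorescence.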

Test [11] in a line: IUF_NPC2-5_viability_120hr: Viability Assessment at 120 hours in the Leibniz Research Institute for Environmental Medicine (IUF) Neural Progenitor Cell Migration and Differentiation Assay (NPC2-5) (AID 2284312). The method in brief:
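Human fetal neural progenitor spheres (0.3 mm) plated on poly-D-lysine/laminin in N2 differentiation medium, exposed 120 h with half-medium refresh at day 3. Viability by alamar blue resazurin fluorescence; 7 concentrations, DMSO max 0.1%.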

SMILES strings stand for the structures. Inconclusive results are not listed. The source made the active and inactive calls. The calls were made as follows, unless noted: active = hit-call score of the fitted dose curve at least 0.9, where 1 is the maximum; inactive = score below 0.9.

These results are taken from PubChem BioAssay (EPA / NIEHS).

For `CCOc1cc(Oc2ccc(C(F)(F)F)cc2Cl)ccc1[N+](=O)[O-]`, the result in test [1], in test [2], in test [3], in test [4], in test [5] and in test [6] was inactive. The molecule was called inactive in [8], in [9], in [10] and in test [11]. In addition, in test [7], the AC50 (as a rule, the concentration at which the activity in the assay is half-maximal) is 5.26 µM (active).

For the molecule `COP(N)(=O)SC` (stereo not drawn), the call in [1], in test [2], in test [3], in test [4], in test [5] and in test [6] was inactive. For the same molecule, the molecule was classed as inactive in [7], in [8], in [9], in test [10] and in test [11].

Turning to `CCCCC(CC)COC(=O)c1ccccc1C(=O)OCC(CC)CCCC` (stereo not drawn), the molecule was classed as inactive in test [1], in test [2], in test [3], in [4], in test [5] and in test [6]. Also, the call in test [7], in test [9], in test [10] and in [11] was inactive.

`CCOC(=O)CC(SP(=S)(OC)OC)C(=O)OCC` (stereo not drawn): the result in [1], in test [2], in [3], in test [4], in [5] and in [6] was inactive. The call in test [8], in [10] and in test [11] was inactive.

For the molecule `C=CC1(C)OC(=O)N(c2cc(Cl)cc(Cl)c2)C1=O` (stereo not drawn), the molecule was called inactive in [1], in [2], in [3], in [4], in test [5] and in test [6]. Also, the result in test [7], in test [9], in [10] and in test [11] was inactive.

Regarding `CO/C=C(/C(=O)OC)c1ccccc1Oc1cc(Oc2ccccc2C#N)ncn1`, the molecule was classed as inactive in test [1], in test [2], in test [3], in test [4], in test [5] and in [6]. The molecule was called inactive in test [7], in test [8], in [9], in test [10] and in [11].

`CNC(=O)ON=CC(C)(C)SC`: the result in test [1], in [2], in [3], in test [4], in test [5] and in test [6] was inactive. In addition, the call in [7], in test [8], in [9], in [10] and in test [11] was inactive.
